Measurements from ChEMBL document CHEMBL2218924, “A broad activity screen in support of a chemogenomic map for kinase signalling research and drug discovery” (Biochem J, 2013).

What was measured:
[1] = molecular target: T1, Ephrin type-B receptor 1 (Homo sapiens) (UniProt P54762); conditions: at 10 µM
T1 sequence (whole entry): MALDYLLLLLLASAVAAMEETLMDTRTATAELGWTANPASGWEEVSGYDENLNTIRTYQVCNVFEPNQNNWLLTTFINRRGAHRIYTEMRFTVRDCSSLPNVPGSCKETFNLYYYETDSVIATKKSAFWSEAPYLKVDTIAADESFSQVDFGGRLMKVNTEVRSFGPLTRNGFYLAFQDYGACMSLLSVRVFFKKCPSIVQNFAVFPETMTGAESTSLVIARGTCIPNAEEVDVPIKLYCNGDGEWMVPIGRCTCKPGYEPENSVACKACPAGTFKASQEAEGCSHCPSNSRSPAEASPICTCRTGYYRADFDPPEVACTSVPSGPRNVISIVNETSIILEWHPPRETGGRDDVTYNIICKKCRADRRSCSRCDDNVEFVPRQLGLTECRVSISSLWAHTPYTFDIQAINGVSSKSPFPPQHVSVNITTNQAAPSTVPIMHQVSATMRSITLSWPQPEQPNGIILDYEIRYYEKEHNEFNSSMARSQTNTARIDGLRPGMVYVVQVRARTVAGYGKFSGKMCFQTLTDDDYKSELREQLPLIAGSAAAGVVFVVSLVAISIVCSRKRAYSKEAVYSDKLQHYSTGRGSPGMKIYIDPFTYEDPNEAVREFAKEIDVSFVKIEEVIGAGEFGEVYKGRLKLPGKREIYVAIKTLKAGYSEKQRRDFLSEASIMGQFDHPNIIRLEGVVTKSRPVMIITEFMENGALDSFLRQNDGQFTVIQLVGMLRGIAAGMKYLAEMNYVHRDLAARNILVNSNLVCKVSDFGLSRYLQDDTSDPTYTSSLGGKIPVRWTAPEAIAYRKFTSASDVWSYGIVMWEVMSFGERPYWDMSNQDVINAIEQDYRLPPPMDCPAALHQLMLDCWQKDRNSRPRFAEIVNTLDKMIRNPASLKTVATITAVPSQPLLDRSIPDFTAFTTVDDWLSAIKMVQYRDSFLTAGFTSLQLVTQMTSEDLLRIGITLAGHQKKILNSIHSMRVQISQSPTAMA

[2] = molecular target: T2, Ephrin type-B receptor 2 (Homo sapiens) (UniProt P29323); conditions: at 1 µM
T2 sequence (whole entry): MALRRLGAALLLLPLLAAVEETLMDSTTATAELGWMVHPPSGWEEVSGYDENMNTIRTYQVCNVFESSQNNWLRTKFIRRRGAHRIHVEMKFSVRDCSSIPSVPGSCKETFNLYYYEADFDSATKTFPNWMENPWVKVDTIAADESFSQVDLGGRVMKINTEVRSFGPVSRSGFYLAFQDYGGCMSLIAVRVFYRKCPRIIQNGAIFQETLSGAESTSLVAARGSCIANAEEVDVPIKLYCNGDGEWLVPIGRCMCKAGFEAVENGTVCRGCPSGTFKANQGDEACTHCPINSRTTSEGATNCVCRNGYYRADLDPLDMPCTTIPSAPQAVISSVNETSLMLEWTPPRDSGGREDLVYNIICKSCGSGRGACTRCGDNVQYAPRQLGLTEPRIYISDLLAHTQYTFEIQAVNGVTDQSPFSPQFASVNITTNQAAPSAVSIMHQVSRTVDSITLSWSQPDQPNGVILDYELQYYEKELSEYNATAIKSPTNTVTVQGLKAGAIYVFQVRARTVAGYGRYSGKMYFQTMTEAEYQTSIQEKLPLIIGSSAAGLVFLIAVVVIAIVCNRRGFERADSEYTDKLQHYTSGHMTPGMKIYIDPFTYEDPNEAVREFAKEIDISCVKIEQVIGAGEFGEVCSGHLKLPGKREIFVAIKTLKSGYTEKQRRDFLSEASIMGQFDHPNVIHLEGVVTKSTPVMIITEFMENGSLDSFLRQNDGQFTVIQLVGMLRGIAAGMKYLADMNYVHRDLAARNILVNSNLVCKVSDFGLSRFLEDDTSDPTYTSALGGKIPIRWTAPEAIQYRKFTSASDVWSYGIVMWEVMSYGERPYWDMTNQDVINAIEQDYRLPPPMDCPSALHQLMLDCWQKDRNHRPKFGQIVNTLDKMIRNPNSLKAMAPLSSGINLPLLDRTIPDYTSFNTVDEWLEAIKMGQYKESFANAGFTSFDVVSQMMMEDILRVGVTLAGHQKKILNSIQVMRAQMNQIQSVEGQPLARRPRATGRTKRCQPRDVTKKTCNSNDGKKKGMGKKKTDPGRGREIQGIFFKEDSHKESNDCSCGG

[3] = molecular target: T2, Ephrin type-B receptor 2 (Homo sapiens); conditions: at 10 µM
[4] = molecular target: T3, Ephrin type-B receptor 3 (Homo sapiens) (UniProt P54753); conditions: at 1 µM
T3 sequence (whole entry): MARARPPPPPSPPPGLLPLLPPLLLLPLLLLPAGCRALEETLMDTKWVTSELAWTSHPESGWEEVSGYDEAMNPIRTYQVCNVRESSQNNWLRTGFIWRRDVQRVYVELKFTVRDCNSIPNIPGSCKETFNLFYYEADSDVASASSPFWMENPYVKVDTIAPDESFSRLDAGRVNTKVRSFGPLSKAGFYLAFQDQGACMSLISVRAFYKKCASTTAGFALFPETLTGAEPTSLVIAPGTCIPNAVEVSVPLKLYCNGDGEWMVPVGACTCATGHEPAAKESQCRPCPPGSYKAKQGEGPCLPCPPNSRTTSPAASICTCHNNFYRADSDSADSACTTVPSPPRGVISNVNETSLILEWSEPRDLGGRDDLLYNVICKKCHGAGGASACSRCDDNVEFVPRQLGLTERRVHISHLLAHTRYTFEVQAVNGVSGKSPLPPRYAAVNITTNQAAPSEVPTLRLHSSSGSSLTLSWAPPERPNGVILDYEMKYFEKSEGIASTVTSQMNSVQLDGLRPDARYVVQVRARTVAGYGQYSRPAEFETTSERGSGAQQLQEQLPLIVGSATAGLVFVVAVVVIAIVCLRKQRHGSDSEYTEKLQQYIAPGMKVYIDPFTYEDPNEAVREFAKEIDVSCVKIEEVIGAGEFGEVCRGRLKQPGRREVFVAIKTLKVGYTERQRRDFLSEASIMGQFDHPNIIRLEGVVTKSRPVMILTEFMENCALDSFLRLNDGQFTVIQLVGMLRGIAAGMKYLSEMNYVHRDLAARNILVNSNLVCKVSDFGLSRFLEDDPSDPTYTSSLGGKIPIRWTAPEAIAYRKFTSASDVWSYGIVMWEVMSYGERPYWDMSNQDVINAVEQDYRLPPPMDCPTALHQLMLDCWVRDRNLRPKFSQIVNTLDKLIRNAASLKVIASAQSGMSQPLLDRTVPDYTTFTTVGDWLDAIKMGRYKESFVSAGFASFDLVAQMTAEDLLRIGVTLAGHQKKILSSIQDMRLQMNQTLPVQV

[5] = molecular target: T3, Ephrin type-B receptor 3 (Homo sapiens); conditions: at 10 µM
[6] = molecular target: T4, Ephrin type-B receptor 4 (Homo sapiens) (UniProt P54760); conditions: at 1 µM
T4 sequence (whole entry): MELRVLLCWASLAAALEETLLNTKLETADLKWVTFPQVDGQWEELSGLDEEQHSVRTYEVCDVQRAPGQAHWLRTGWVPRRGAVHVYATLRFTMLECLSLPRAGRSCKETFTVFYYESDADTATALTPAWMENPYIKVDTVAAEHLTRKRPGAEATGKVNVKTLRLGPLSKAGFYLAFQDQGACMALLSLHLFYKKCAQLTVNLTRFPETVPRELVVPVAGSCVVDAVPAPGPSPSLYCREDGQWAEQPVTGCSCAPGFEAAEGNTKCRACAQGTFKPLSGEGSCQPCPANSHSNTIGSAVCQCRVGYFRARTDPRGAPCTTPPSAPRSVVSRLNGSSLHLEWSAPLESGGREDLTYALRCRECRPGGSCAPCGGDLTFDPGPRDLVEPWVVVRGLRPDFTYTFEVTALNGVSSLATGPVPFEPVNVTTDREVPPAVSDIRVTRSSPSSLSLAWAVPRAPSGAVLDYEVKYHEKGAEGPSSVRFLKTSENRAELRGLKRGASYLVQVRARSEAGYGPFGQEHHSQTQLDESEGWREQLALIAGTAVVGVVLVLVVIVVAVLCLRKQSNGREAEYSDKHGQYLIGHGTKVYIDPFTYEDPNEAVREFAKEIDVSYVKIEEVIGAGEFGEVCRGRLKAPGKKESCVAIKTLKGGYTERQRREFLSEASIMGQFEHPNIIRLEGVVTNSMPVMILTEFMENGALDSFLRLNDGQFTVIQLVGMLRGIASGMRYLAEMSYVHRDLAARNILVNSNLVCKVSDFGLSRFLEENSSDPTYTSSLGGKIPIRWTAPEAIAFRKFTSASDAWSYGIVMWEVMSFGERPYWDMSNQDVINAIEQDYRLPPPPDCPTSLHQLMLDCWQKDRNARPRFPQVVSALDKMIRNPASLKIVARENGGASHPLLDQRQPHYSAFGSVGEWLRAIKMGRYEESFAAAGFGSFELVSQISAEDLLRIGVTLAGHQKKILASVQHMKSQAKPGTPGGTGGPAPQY

[7] = molecular target: T4, Ephrin type-B receptor 4 (Homo sapiens); conditions: at 10 µM
[8] = molecular target: Receptor tyrosine-protein kinase erbB-4 (Homo sapiens) (UniProt Q15303); conditions: at 1 µM
[9] = molecular target: Receptor tyrosine-protein kinase erbB-4 (Homo sapiens) (UniProt Q15303); conditions: at 10 µM
[10] = molecular target: Focal adhesion kinase 1 (Homo sapiens) (UniProt Q05397); conditions: at 1 µM
Focal adhesion kinase 1 (Homo sapiens), sequence (Q05397 2-1052 limits assumed): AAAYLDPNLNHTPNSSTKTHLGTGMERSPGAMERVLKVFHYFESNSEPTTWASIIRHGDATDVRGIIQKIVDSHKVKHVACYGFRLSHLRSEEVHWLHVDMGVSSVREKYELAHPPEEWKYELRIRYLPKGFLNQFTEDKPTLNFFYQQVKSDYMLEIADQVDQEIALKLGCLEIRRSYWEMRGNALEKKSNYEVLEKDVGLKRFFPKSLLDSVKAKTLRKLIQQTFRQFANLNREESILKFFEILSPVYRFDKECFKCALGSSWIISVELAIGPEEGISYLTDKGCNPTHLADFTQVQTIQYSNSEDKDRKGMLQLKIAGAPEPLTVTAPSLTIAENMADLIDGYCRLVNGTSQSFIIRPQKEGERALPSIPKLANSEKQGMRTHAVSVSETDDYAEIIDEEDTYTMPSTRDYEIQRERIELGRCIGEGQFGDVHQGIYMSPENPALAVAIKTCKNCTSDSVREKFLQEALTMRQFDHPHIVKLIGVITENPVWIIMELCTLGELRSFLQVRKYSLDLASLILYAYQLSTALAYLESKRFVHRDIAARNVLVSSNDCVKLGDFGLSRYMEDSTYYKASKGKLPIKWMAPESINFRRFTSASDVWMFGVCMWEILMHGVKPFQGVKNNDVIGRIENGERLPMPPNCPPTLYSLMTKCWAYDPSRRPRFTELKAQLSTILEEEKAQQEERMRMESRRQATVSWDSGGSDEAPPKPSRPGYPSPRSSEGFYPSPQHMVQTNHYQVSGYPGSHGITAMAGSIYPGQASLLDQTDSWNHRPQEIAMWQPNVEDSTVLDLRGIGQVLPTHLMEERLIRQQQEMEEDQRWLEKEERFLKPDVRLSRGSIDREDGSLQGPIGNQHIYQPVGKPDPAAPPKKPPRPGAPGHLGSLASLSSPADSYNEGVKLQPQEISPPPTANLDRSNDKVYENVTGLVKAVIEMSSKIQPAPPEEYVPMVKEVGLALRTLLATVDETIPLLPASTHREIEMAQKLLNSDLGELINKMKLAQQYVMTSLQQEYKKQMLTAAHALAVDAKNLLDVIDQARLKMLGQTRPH

Receptor tyrosine-protein kinase erbB-4 (Homo sapiens), sequence (Q15303 whole entry): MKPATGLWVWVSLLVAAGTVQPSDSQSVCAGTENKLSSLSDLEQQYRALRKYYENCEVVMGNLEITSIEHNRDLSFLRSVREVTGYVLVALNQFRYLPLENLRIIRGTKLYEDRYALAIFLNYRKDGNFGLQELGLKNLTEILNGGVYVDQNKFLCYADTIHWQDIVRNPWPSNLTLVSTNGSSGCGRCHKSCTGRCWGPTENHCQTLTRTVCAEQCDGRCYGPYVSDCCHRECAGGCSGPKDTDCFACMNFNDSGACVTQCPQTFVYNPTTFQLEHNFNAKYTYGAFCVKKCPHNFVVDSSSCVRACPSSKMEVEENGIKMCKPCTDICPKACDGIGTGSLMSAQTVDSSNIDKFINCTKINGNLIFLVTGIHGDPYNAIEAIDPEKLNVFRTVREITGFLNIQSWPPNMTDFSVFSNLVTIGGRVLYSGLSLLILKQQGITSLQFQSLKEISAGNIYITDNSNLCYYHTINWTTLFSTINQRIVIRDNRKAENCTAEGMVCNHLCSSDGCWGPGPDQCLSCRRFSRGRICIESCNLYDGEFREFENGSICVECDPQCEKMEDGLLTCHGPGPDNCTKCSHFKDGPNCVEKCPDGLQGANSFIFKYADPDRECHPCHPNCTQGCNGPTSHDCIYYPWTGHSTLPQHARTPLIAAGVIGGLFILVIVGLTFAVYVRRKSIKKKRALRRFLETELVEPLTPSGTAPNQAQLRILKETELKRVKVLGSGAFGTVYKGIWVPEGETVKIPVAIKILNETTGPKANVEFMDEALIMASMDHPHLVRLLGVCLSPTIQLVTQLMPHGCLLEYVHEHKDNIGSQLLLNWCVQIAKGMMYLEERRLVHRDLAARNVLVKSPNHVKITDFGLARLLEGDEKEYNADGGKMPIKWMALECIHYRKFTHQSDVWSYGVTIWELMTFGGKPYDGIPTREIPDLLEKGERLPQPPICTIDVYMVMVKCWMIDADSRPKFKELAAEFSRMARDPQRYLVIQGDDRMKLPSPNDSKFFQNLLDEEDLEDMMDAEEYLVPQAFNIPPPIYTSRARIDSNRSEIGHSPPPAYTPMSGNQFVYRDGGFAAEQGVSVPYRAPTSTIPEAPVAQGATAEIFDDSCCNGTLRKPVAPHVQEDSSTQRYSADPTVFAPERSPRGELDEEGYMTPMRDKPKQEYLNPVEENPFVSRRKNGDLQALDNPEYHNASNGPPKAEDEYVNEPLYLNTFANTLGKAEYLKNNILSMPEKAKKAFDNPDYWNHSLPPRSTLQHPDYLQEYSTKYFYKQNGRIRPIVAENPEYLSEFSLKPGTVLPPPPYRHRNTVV

COc1cc2ncnc(Nc3ccc(O)c(Br)c3)c2cc1OC
residual activity [1]: 10%
residual activity [2]: 65%
residual activity [3]: 1%
residual activity [4]: 99% (inactive)
residual activity [5]: 123%
residual activity [6]: 19%
residual activity [7]: 0%
residual activity [8]: 16%
residual activity [9]: -1%
residual activity [10]: 106%
